Screening data deposited in PubChem BioAssay by Johns Hopkins Ion Channel Center.
KCNQ2 block: rat KCNQ2 potassium channel inhibitors, primary screen, cell-based, CHO-K1, FluxOR thallium flux, B-score | Potassium voltage-gated channel subfamily KQT member 2 (Rattus norvegicus), O88943 | 20 min; active compounds read low | B-score at 10 µM | hit rate 1.1% among 310,000 | AID 2156, 2009;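 active means fluorescence ratio B-score at most minus 3 library SDs, with starting brightness B-score within 2 library SDs, cut at about -5.5 in these data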
KCNQ2 pot: potentiators of rat KCNQ2 potassium channel; Potassium voltage-gated channel subfamily KQT member 2 (Rattus norvegicus), O88943; CHO-K1 KCNQ2, FluxOR thallium flux fluorescence; active compounds read high; B-score at 10 µM; hit rate 0.54% among 310,000; AID 2239, 2010;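 active means fluorescence ratio B-score at least 3 SD of library B-scores, with initial fluorescence B-score within 3 of them, cut at about 5.3 in these data; same plate scores as AID 2156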;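 further: B-score of peak minus minimum over baseline fluorescence ratio after K+ and Tl+ stimulus; positive B-score means potentiation of KCNQ2 with more thallium influx and brighter signal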
Kir21 confirm: mouse Kir2.1 channel blockers, retest, confirmation, cell-based, FluxOR thallium flux, duplicate | hit rate 41% among 2,300 | Kir2.1-expressing cells, FluxOR thallium flux fluorescence; active compounds read low | shares compounds with KCNQ2 pot | Tl flux remaining, % of negative control (active compounds read low), % at 10 µM;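 active means Primary-screen hit whose thallium flux fell at least 3 control SD below untreated wells in both duplicates, with normal baseline fluorescence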;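 further: 0% = blank wells without stimulus and 100% = stimulated no-compound controls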
Target sequence (P35561 whole entry, looked up): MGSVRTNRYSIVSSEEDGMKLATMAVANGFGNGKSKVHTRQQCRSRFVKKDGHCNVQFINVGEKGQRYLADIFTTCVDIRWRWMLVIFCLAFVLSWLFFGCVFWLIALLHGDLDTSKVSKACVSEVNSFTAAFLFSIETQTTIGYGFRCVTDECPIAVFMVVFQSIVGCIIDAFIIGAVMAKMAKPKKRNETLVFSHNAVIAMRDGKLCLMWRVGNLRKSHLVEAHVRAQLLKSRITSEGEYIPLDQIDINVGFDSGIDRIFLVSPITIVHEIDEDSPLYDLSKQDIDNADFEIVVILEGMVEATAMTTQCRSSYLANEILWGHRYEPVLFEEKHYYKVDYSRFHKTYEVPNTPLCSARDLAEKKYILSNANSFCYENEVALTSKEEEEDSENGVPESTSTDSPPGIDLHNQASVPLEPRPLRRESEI
HEK293 ctr: alters thallium flux in parental HEK293 cells, Kir2.1 counter-screen; shares compounds with KCNQ2 pot; FluxOR thallium flux fluorescence; 0% = unstimulated blank wells; FluxOR signal as % of negative control (100 = no effect), % at 10 µM; hit rate 19% among 2,300; AID 2105;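 active means dye signal at least 3 control SD above or below untreated wells in both duplicates, raw fluorescence within 3, either direction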;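 further: percent is based on the flux ratio of peak minus minimum fluorescence over baseline F0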
CHO-K1 ctr: nonspecific thallium flux increase in parental CHO-K1, confirmation, counter-screen for KCNQ2 potentiator project, cell-based, FluxOR thallium flux, duplicate. shares compounds with KCNQ2 pot. parental CHO-K1 cells, FluxOR thallium flux fluorescence; zero = vehicle mean+3SD, 100% = vehicle-minus-blank window. activity increase over 3SD of controls, % at 10 µM. hit rate 43% among 1,200. AID 2282, 2010;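 active means signal rise of at least 3 SD above the untreated control mean, in both duplicate wells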;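 further: counter screen of KCNQ2 potentiator hits so any rise reflects channel-independent effects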
KCNQ1 pot spec: human KCNQ1 channel potentiation off-target, confirmation, selectivity assay for KCNQ2 potentiator project, cell-based, CHO, FluxOR thallium flux. hit rate 28% among 1,200. AID 2283, 2010. CHO KCNQ1 stable, FluxOR thallium flux fluorescence; beyond 3SD, as % of vehicle-control signal. shares compounds with KCNQ2 pot. activation over 3SD threshold, % at 10 µM;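 active means fluorescence ratio rise of at least 3 SD of vehicle wells above their mean, in both replicate wells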;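 further: 0% = vehicle mean plus 3 SD and 100% = vehicle minus unstimulated blank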
KCNQ2 pot conf: rat KCNQ2 channel potentiators, confirmation, cell-based, CHO, FluxOR thallium flux, duplicate | shares compounds with KCNQ2 pot | CHO-KCNQ2 cells, FluxOR thallium flux fluorescence | potentiation, less the hit threshold, % at 10 µM | hit rate 68% among 1,200 | AID 2287, 2010;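 active means fluorescence ratio rising 3 SD or more over the vehicle control mean in both replicates, plus primary screen hit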;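 further: peak minus minimum thallium fluorescence divided by baseline after K/Tl stimulus; 0% = vehicle mean plus 3 SD and 100% = vehicle minus unstimulated blank difference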
Kir2-1 sel: mouse Kir2.1 channel activation off-target, confirmation, selectivity assay for KCNQ2 potentiator project, cell-based, HEK293, FluxOR thallium flux. HEK293 Kir2.1, FluxOR thallium flux fluorescence. activity over 3SD threshold, % at 10 µM. hit rate 2% among 1,200. shares compounds with KCNQ2 pot;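 active means fluorescence ratio rise of at least 3 SD above the vehicle-control mean, seen in both replicates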;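 further: 0% = vehicle mean plus 3 SD and 100% = vehicle minus no-stimulus blank window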
KCNQ2 W236L MoA: potentiators of retigabine-insensitive KCNQ2 W236L, mechanism study for KCNQ2 potentiator project, cell-based, rat KCNQ2 W236L, CHO, automated patch clamp; automated patch clamp current; shares compounds with KCNQ2 pot; current increase over 3SD of negative controls (%), active compounds read high, % at 25 µM; hit rate 10% among 940; AID 2558, 2010;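 active means current increase at least 3 SD of the untreated controls above them in both duplicate recordings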
* marks the source's active call; other numbers are inactive results. The list is not random: actives were taken first. Their share in the collection is about 1.6%.

What do the screens show for `CC(=O)N1N=C(N)SC1(C)C`?
KCNQ2 block: inactive

How did COc1cccc(NC(=S)N2CCN(Cc3ccccc3)CC2)c1 do in these assays?
KCNQ2 block: inactive; KCNQ2 pot: 0.77

What do the screens show for `C=CCn1c(SCc2ccccc2)nc2scc(-c3ccc(C)o3)c2c1=O`?
KCNQ2 block: inactive; KCNQ2 pot: 0.16

Results for O=CC1=C(c2ccccc2)Oc2ccccc2O1 ?
KCNQ2 block: inactive; Kir21 confirm: 52%*; HEK293 ctr: inactive

What do the screens show for `Cc1ccc(CNCc2ccccc2Cl)cc1`?
KCNQ2 block: inactive

How did COc1cccc(CNc2cc(CSc3ccc(Cl)cc3)nc(C)n2)c1 do in these assays?
KCNQ2 block: inactive; Kir21 confirm: 54%*; HEK293 ctr: inactive

What do the screens show for `O=C(NC1CCCc2ccccc21)c1cccc(Br)c1` (stereo not given)?
KCNQ2 block: inactive

What do the screens show for `O=C(Cc1ccc(-n2cnnn2)cc1)NC12CC3CC(CC(C3)C1)C2`?
KCNQ2 block: inactive; KCNQ2 pot: 6.2*; Kir21 confirm: inactive; HEK293 ctr: inactive; CHO-K1 ctr: 83*; KCNQ1 pot spec: -17; KCNQ2 pot conf: 3.4*; Kir2-1 sel: -41; KCNQ2 W236L MoA: inactive

Results for O=C(O)C1CC=CCC1C(=O)NCc1ccc(Cl)c(Cl)c1 (stereo not given) ?
KCNQ2 block: inactive; KCNQ2 pot: 0.7

What do the screens show for `COc1cccc(COC(=O)C2CCN(S(=O)(=O)c3ccc(C)cc3C)CC2)c1OC`?
KCNQ2 block: inactive

What do the screens show for `CCCOC(=O)C(C)n1cnc2scc(-c3ccc(C)cc3)c2c1=O` (stereo not given)?
KCNQ2 block: inactive

Results for CCOC(=O)C(=CNc1ccc(NC2=NCC(C)(C)S2)cc1)C(=O)OCC ?
KCNQ2 block: inactive; Kir21 confirm: 58%*; HEK293 ctr: inactive

How did CCCc1nc(SCC(=O)N2CCC(C)CC2)c2c(=O)n(C)c(=O)n(C)c2n1 do in these assays?
KCNQ2 block: inactive; KCNQ2 pot: 25*; Kir21 confirm: inactive; HEK293 ctr: inactive; CHO-K1 ctr: -8; KCNQ1 pot spec: -18; KCNQ2 pot conf: 141*; Kir2-1 sel: -39; KCNQ2 W236L MoA: inactive

How did CCn1nc(C(=O)OCC(=O)NC(C)C)c2ccccc2c1=O do in these assays?
KCNQ2 block: inactive

What do the screens show for `O=C(NCc1ccccc1)NC1(C(=O)N2CCN3CCCC3C2)CCCCC1` (stereo not given)?
KCNQ2 block: inactive; KCNQ2 pot: 1.6

How did CC(C)c1nnc(NC(=O)c2nc(S(=O)(=O)Cc3ccccc3)ncc2Cl)s1 do in these assays?
KCNQ2 block: inactive; KCNQ2 pot: 15*; Kir21 confirm: inactive; HEK293 ctr: inactive; CHO-K1 ctr: 23*; KCNQ1 pot spec: -9; KCNQ2 pot conf: 94*; Kir2-1 sel: -48; KCNQ2 W236L MoA: 29%*

What do the screens show for `O=C(Cn1ncc2c3ccccc3n(Cc3ccccc3F)c2c1=O)NCC1CCCO1` (stereo not given)?
KCNQ2 block: inactive; KCNQ2 pot: 6*; Kir21 confirm: inactive; HEK293 ctr: inactive; CHO-K1 ctr: 22*; KCNQ1 pot spec: -17; KCNQ2 pot conf: -4; Kir2-1 sel: -29; KCNQ2 W236L MoA: inactive
